In all, about 39,000 compounds went through this assay and about 3,300 (8.5%) were called active. The list comes from a sample in which actives are over-represented; it also holds similar structures and randomly drawn compounds.
What follows are compounds tested on HepG2 (assay: cytotoxicity call (relative viability < 0.9)). Conditions: 10 µM.
For `C=CC[C@@H](CC(=O)N[C@@H](CO)Cc1ccccc1)C(=O)N1CCC[C@@H]1COC(=O)[C@@H](CC=C)NC(=O)OCC1c2ccccc2-c2ccccc21`, the cytotoxicity call was “inactive”. In the case of `C[C@@H]1CN([C@@H](C)CO)C(=O)c2cc(NC(=O)CCN3CCOCC3)ccc2O[C@H]1CN(C)C(=O)Nc1ccc(F)cc1`, the cytotoxicity call is reported as “inactive”. For `C[C@H]1[C@@H](O)[C@@H](C)\C=C/C=C\C=C/C=C\C=C/C=C\C=C/[C@@H](O[C@H]2O[C@H](C)[C@@H](O)[C@H](N)[C@@H]2O)C[C@H]2O[C@](O)(C[C@@H](O)C[C@@H](O)[C@@H](O)CC[C@@H](O)C[C@@H](O)CC(=O)O[C@H]1C)C[C@@H](O)[C@@H]2C(=O)O`, the cytotoxicity call was “inactive”. `C[C@@H]1CN([C@@H](C)CO)C(=O)c2cc(NC(=O)Cc3ccccc3)ccc2O[C@@H]1CN(C)S(=O)(=O)c1cccs1` was tested, and the cytotoxicity call was “inactive”. In the case of `COc1ccc(S(=O)(=O)Nc2ccc3c(c2)C(=O)N([C@H](C)CO)C[C@H](C)[C@@H](CN(C)C(=O)c2ccccc2)OCCCC[C@@H](C)O3)cc1`, the cytotoxicity call is reported as “inactive”. `C[C@H](CO)N1C[C@H](C)[C@H](CN(C)C(=O)Nc2ccc(F)cc2)Oc2ccc(NS(C)(=O)=O)cc2C1=O` was tested, and the cytotoxicity call was “inactive”. With `CC(=O)O[C@@H]1[C@@H](O)C[C@@]2(C)[C@@H](CC[C@@H](C)[C@@]23Cc2c(O)cc4c(c2O3)CN([C@@H](CCC(=O)O)C(=O)O)C4=O)C1(C)C` the cytotoxicity call was “inactive”. With `C[C@@H]1CCCCO[C@H](CN(C)C)[C@H](C)CN([C@@H](C)CO)C(=O)c2cc(NC(=O)Nc3ccc(C(F)(F)F)cc3)ccc2O1` the cytotoxicity call was “active”. With `COc1cccc(S(=O)(=O)N(C)C[C@H]2Oc3ncc(-c4cccc(C(=O)N(C)C)c4)cc3C(=O)N([C@H](C)CO)C[C@@H]2C)c1` the cytotoxicity call was “inactive”. With `C[C@@H]1CN([C@@H](C)CO)C(=O)Cc2cc(NS(=O)(=O)c3ccc(Cl)cc3)ccc2O[C@@H]1CN(C)Cc1ccc(Oc2ccccc2)cc1` the cytotoxicity call was “active”. `NCc1cccc2nsnc12` was tested, and the cytotoxicity call was “inactive”. For `CO[C@@H]1CN(C)C(=O)c2cc(NS(=O)(=O)c3cn(C)cn3)ccc2OC[C@H](C)N(CC2CC2)C[C@@H]1C`, the cytotoxicity call was “inactive”. With `O=C(C[C@H]1CC[C@@H]2[C@H](COC[C@H](O)CN2S(=O)(=O)c2ccccc2)O1)NCCN1CCCCC1` the cytotoxicity call was “inactive”. In the case of `C[C@@H]1CN([C@H](C)CO)C(=O)c2cc(NC(=O)NC3CCCCC3)ccc2O[C@H]1CN(C)S(=O)(=O)c1cn(C)cn1`, the cytotoxicity call is reported as “inactive”. For `COc1ccc(NC(=O)Nc2cccc3c2O[C@@H](CN(C)C(=O)Nc2ccc(C(F)(F)F)cc2)[C@@H](C)CN([C@@H](C)CO)C3=O)cc1`, the cytotoxicity call was “inactive”. `Cn1cnc(S(=O)(=O)N[C@@H]2CC[C@H](CC(=O)Nc3ccccc3)O[C@H]2CO)c1` was tested, and the cytotoxicity call was “inactive”. For `C[C@@H]1CN([C@H](C)CO)C(=O)c2c(c3ccccc3n2C)-c2ccccc2CO[C@@H]1CN(C)C(=O)NC1CCCCC1`, the cytotoxicity call was “inactive”. In the case of `C[C@H](CO)N1C[C@H](C)[C@H](CN(C)S(=O)(=O)c2ccc(Cl)cc2)Oc2c(NC(=O)c3ccc(-c4nccs4)cc3)cccc2C1=O`, the cytotoxicity call is reported as “active”. With `C[C@@H]1CN([C@@H](C)CO)C(=O)c2cc(NC(=O)Nc3ccc(F)cc3)ccc2O[C@H]1CN(C)CC1CCCCC1` the cytotoxicity call was “inactive”. `Cc1ccc(S(=O)(=O)Nc2ccc3c(c2)CC(=O)N([C@H](C)CO)C[C@H](C)[C@@H](CN(C)S(C)(=O)=O)O3)cc1` was tested, and the cytotoxicity call was “inactive”. For `C[C@H](CO)N1C[C@H](C)[C@@H](CN(C)Cc2ccc(-c3ccccc3)cc2)OCc2ccccc2-c2c(n(C)c3ccccc23)C1=O`, the cytotoxicity call was “inactive”. For `C[C@H](CO)N1C[C@H](C)[C@H](CN(C)Cc2ccc(Oc3ccccc3)cc2)Oc2ccc(NC(=O)Nc3ccc4c(c3)OCO4)cc2C1=O`, the cytotoxicity call was “inactive”. In the case of `Cc1noc(C)c1S(=O)(=O)Nc1ccc2c(c1)C(=O)N([C@H](C)CO)C[C@@H](C)[C@@H](CN(C)Cc1ccncc1)O2`, the cytotoxicity call is reported as “inactive”. For `CO[C@H]1CN(C)C(=O)c2cc(NC(=O)NC(C)C)ccc2OC[C@H](C)N(Cc2ccc(-c3ccccn3)cc2)C[C@@H]1C`, the cytotoxicity call was “active”. In the case of `OC[C@H]1O[C@H](n2cnc3cncnc32)[C@@H](O)[C@@H]1O`, the cytotoxicity call is reported as “active”. In the case of `Cn1c(=O)c2c(ncn2CC(=O)Nc2nc3ccccc3[nH]2)n(C)c1=O`, the cytotoxicity call is reported as “inactive”. With `COc1ccc2c3c([nH]c2c1)[C@H](CO)N(C[C@]13CCN(CC1)C(=O)Nc1cccc(c1)F)C(=O)c1ccc(cc1)F` the cytotoxicity call was “inactive”. `O=C(C[C@H]1C[C@@H]2c3cc(NC(=O)Cc4ccncc4)ccc3O[C@@H]2[C@H](CO)O1)NCCN1CCCCC1` was tested, and the cytotoxicity call was “inactive”. `Cc1ccc(S(=O)(=O)Nc2ccc3c(c2)C(=O)N([C@@H](C)CO)C[C@H](C)[C@H](CN(C)Cc2ccc(C(F)(F)F)cc2)OCCCC[C@H](C)O3)cc1` was tested, and the cytotoxicity call was “inactive”. In the case of `C[C@@H]1CN([C@H](C)CO)S(=O)(=O)c2ccc(C#Cc3ccc(F)cc3)cc2O[C@@H]1CN(C)S(C)(=O)=O`, the cytotoxicity call is reported as “inactive”. For `C[C@H](CO)N1C[C@H](C)[C@H](CN(C)S(=O)(=O)c2ccc(Cl)cc2)OCCCC[C@H](C)Oc2ccc(NC(=O)NC3CCCCC3)cc2C1=O`, the cytotoxicity call was “inactive”. `CC(C)(C)c1ccc(C(=O)Nc2cccc(C(F)(F)F)c2)cc1` was tested, and the cytotoxicity call was “inactive”. For `C[C@@H]1CCCCO[C@H](CN(C)CC2CCCCC2)[C@H](C)CN([C@H](C)CO)C(=O)c2cc(NS(=O)(=O)c3ccc(F)cc3)ccc2O1`, the cytotoxicity call was “inactive”. In the case of `COC(=O)c1c(C#N)c(N)nc2c1CCC2`, the cytotoxicity call is reported as “inactive”. In the case of `Cc1ccc(S(=O)(=O)Nc2ccc3c(c2)C(=O)N([C@@H](C)CO)C[C@@H](C)[C@H](CN(C)S(=O)(=O)c2ccc(F)cc2)OCCCC[C@@H](C)O3)cc1`, the cytotoxicity call is reported as “inactive”. For `CO[C@H]1O[C@H](CO)[C@@H](OC(=O)Nc2cccc(F)c2)[C@H](OC(=O)Nc2ccccc2-c2ccccc2)[C@H]1OC(=O)Nc1ccccc1-c1ccccc1`, the cytotoxicity call was “active”. With `C[C@@H]1CN([C@@H](C)CO)S(=O)(=O)c2ccc(-c3cccnc3)cc2O[C@@H]1CN(C)CC1CCOCC1` the cytotoxicity call was “inactive”. In the case of `C[C@H]1CN([C@@H](C)CO)C(=O)Cc2cc(NC(=O)Nc3ccc(C(F)(F)F)cc3)ccc2O[C@H]1CN(C)Cc1ccc(Cl)c(Cl)c1`, the cytotoxicity call is reported as “active”. For `C[C@H]1CN([C@@H](C)CO)C(=O)c2cc(NC(=O)Nc3ccc(C(F)(F)F)cc3)ccc2O[C@@H]1CN(C)Cc1ccc2c(c1)OCO2`, the cytotoxicity call was “active”. For `C[C@@H]1CCCCO[C@H](CN(C)C(=O)Nc2ccc(F)cc2)[C@@H](C)CN([C@H](C)CO)C(=O)c2cc(NS(=O)(=O)c3cccs3)ccc2O1`, the cytotoxicity call was “inactive”. With `O=C1CN(S(=O)(=O)Cc2ccccc2)C[C@@H]2[C@@H](c3ccc(C#Cc4cccc(F)c4)cc3)[C@H](CO)N12` the cytotoxicity call was “inactive”. For `COc1ccc(S(=O)(=O)Nc2ccc3c(c2)C(=O)N([C@@H](C)CO)C[C@@H](C)[C@@H](CN(C)C(=O)Nc2c(C)noc2C)OCCCC[C@H](C)O3)cc1`, the cytotoxicity call was “inactive”. In the case of `C[C@H](CO)N1C[C@H](C)[C@@H](CN(C)CC2CCCCC2)Oc2ccc(NC(=O)CCN3CCOCC3)cc2CC1=O`, the cytotoxicity call is reported as “inactive”. In the case of `O=C(O[C@@H]1O[C@@H]2COC(=O)c3cc(O)c(O)c(O)c3-c3c(cc(O)c(O)c3O)C(=O)O[C@H]2[C@H](OC(=O)c2cc(O)c(O)c(O)c2)[C@H]1OC(=O)c1cc(O)c(O)c(O)c1)c1cc(O)c(O)c(O)c1`, the cytotoxicity call is reported as “active”. With `C[C@@H]1CCCCO[C@H](CN(C)S(=O)(=O)c2ccc(F)cc2)[C@@H](C)CN([C@H](C)CO)C(=O)c2cc(NS(C)(=O)=O)ccc2O1` the cytotoxicity call was “inactive”. For `O=C(O)CN(CCN(CC(=O)O)CC(=O)O)CC(=O)O.[Na+].[Na+]`, the cytotoxicity call was “inactive”. With `O=C(C[C@H]1C[C@@H]2c3cc(NC(=O)NC4CCCC4)ccc3O[C@@H]2[C@H](CO)O1)NCc1ccc(-c2ccccc2)cc1` the cytotoxicity call was “active”. For `Cc1noc(C)c1S(=O)(=O)Nc1ccc2c(c1)C(=O)N([C@@H](C)CO)C[C@@H](C)[C@@H](CN(C)C(=O)Nc1ccc(C(F)(F)F)cc1)OCCCC[C@@H](C)O2`, the cytotoxicity call was “inactive”. For `Cc1cc(C(=O)N2CCCC[C@@H]2CCOc2cccc(CN(C)Cc3cccc4cccnc34)c2)c(=O)[nH]c1C`, the cytotoxicity call was “inactive”. With `O=C(C[C@@H]1CC=CC[C@H](NC(=O)OCC2c3ccccc3-c3ccccc32)C(=O)O[C@@H](c2ccccc2)CNC1=O)N[C@@H](CO)Cc1ccccc1` the cytotoxicity call was “inactive”. In the case of `CCc1nc2c(OCC(=O)c3ccc(Cl)cc3Cl)cccn2c1N(C=O)Cc1ccc(OC)cc1`, the cytotoxicity call is reported as “inactive”. With `COc1ccc(S(=O)(=O)N(C)C[C@@H]2Oc3c(NC(=O)Nc4cccc5ccccc45)cccc3C(=O)N(C(C)C)C[C@H]2C)cc1` the cytotoxicity call was “inactive”. `CSc1cccc(NC(=O)/C=C/c2ccc(C(C)C)cc2)c1` was tested, and the cytotoxicity call was “inactive”. For `C[C@@H]1CN([C@@H](C)CO)C(=O)c2cc(NC(=O)Nc3ccc(F)cc3)ccc2O[C@@H](C)CCCCO[C@@H]1CN(C)C(=O)c1ccccc1`, the cytotoxicity call was “inactive”. In the case of `COc1cccc(C(=O)Nc2ccc3c(c2)C(=O)N(C)[C@H]2CC[C@H](CC(=O)NCC(F)(F)F)O[C@@H]2CO3)c1`, the cytotoxicity call is reported as “inactive”. In the case of `CC(C)N1C[C@H](CNCc2ccc(Oc3ccccc3)cc2)Oc2c(NC(=O)c3ccncc3)cccc2C1=O`, the cytotoxicity call is reported as “inactive”. `C[C@@H]1CN([C@H](C)CO)C(=O)c2cc(NC(=O)C3CCCCC3)ccc2O[C@@H]1CN(C)C(=O)Nc1ccc(C(F)(F)F)cc1` was tested, and the cytotoxicity call was “inactive”. `COc1ccc(S(=O)(=O)N(C)C[C@H]2Oc3cc(-c4ccccc4OC)ccc3S(=O)(=O)N([C@H](C)CO)C[C@@H]2C)cc1` was tested, and the cytotoxicity call was “inactive”. For `CN1CCN(C(=O)C[C@H]2CC[C@H](NC(=O)Cc3ccccn3)[C@@H](CO)O2)CC1`, the cytotoxicity call was “inactive”. `COc1ccc(S(=O)(=O)Nc2ccc3c(c2)C(=O)N([C@H](C)CO)C[C@H](C)[C@H](CN(C)Cc2ccc(Cl)c(Cl)c2)OCCCC[C@H](C)O3)cc1` was tested, and the cytotoxicity call was “inactive”. `C[C@@H]1CN([C@H](C)CO)C(=O)c2cc(NC(=O)Nc3ccc(F)cc3)ccc2O[C@@H](C)CCCCO[C@H]1CN(C)S(=O)(=O)c1ccc(F)cc1` was tested, and the cytotoxicity call was “active”. `CC(C)NC(=O)N(C)C[C@@H]1Oc2c(NC(=O)Nc3ccc4c(c3)OCO4)cccc2C(=O)N([C@@H](C)CO)C[C@@H]1C` was tested, and the cytotoxicity call was “inactive”. In the case of `Cc1ccc2nc(-c3ccc(NC(=O)C4CCC4)cc3)sc2c1`, the cytotoxicity call is reported as “inactive”. In the case of `C[C@H]1CN([C@@H](C)CO)C(=O)Cc2cc(NC(=O)CCCCCC(=O)Nc3ccccc3N)ccc2O[C@@H]1CN(C)CC1CCCCC1`, the cytotoxicity call is reported as “inactive”. `C[C@H]1CCCCO[C@@H](CN(C)C(=O)C2CCCCC2)[C@@H](C)CN([C@@H](C)CO)C(=O)c2cc(NC(=O)Nc3ccc(F)cc3)ccc2O1` was tested, and the cytotoxicity call was “active”. In the case of `Cc1ccc(S(=O)(=O)N(C)C[C@@H]2Oc3c(NC(=O)Nc4ccc(C(F)(F)F)cc4)cccc3C(=O)N([C@@H](C)CO)C[C@H]2C)cc1`, the cytotoxicity call is reported as “inactive”. `C[C@H](CO)N1C[C@H](C)[C@H](CN(C)Cc2ccc(Cl)c(Cl)c2)Oc2ccc(NS(=O)(=O)c3ccc(Cl)cc3)cc2CC1=O` was tested, and the cytotoxicity call was “active”. `C[C@@H]1CN([C@H](C)CO)C(=O)c2cc(NC(=O)C3CCCCC3)ccc2O[C@@H](C)CCCCO[C@H]1CN(C)Cc1ccc(Cl)c(Cl)c1` was tested, and the cytotoxicity call was “active”. For `C[C@H](CO)N1C[C@H](C)[C@@H](CN(C)C(=O)Nc2ccnc(N3CCOCC3)c2)OCc2cnnn2CCCC1=O`, the cytotoxicity call was “inactive”. In the case of `[N-]=[N+]=Nc1ccccc1C[C@]1(C(=O)N2CCCCC2)N=C(c2ccc(OCCCO)cc2)O[C@H]1c1ccccc1`, the cytotoxicity call is reported as “active”. For `C[C@@H]1CCCCO[C@H](CN(C)S(=O)(=O)c2cccs2)[C@H](C)CN([C@H](C)CO)C(=O)c2cc(NC(=O)C3CCCCC3)ccc2O1`, the cytotoxicity call was “inactive”. `C[C@@H]1CCCCO[C@@H](CN(C)C(=O)Nc2ccc(C(F)(F)F)cc2)[C@H](C)CN([C@@H](C)CO)C(=O)c2cc(NS(=O)(=O)c3ccc(F)cc3)ccc2O1` was tested, and the cytotoxicity call was “active”.

Source: the antibiotic and cytotoxicity screens of Wong et al. (2023)
